According to PubChem BioAssay (NCATS):
“And” between values parts separate entries of the source, which are not always exact repeats. Equal entries are not always repeated. Inconclusive results are not listed. A call without a number means that no potency is given here. Values without a mark were called inactive. The source made the active and inactive calls. The call rests on the fitted dose curve; in most records, active means well fitted curve in the direction sought with a large enough effect; inconclusive means small, poorly fitted or top-dose-only effect, or another doubt; inactive means no such curve, though single readings can be large; an effect the other way counts as inactive or inconclusive.

Assays:
HEK293 = experiment: Cytotoxic Profiling of Annotated Libraries Using Quantitative High-Throughput Screening (AID 1296008); settings: Five cell lines viability, CellTiter-Glo ATP luminescence, 48-72 h; max response: hits give low values; further: nearly all actives have a fitted effect of over 60% in size
Summary of the method: (§1)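 Cytotoxicity was measured as CellTiter-Glo ATP luminescence, read after 10 min at room temperature. Compound treatment of the cells lasted 48 or 72 hr at 37 degrees Celsius in a qHTS format.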

NIH3T3 [1] = experiment: as above; settings: Five cell lines viability, CellTiter-Glo ATP luminescence, 48-72 h; max response: hits give low values
Summary of the method: as §1

MCC-26 = experiment: qHTS assay to identify novel small-molecules to repurpose for Merkel cell carcinoma treatment (AID 1296009); settings: MCC and control cell lines, CellTiter-Glo viability, 72 h; series mostly up to 46 µM; further: nearly all actives have a fitted effect of over 60% in size
Summary of the method: (§2)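 72 hr, 37 degree celsius; NPC 8-pt / MIPE 11-pt dose response; compound pinned in DMSO; CellTiter-Glo, 10 min RT, luminescence; normalized to no-cell and DMSO controls.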

MKL-1 = experiment: as above; settings: MCC and control cell lines, CellTiter-Glo viability, 72 h; series mostly up to 46 µM
Summary of the method: as §2

HaCat [2] = experiment: Cytotoxic Profiling of Annotated Libraries Using Quantitative High-Throughput Screening (AID 1296008); settings: Five cell lines viability, CellTiter-Glo ATP luminescence, 48-72 h; max response: hits give low values; further: nearly all actives have a fitted effect of over 60% in size
Summary of the method: as §1

KB-3-1 = experiment: as above; settings: Five cell lines viability, CellTiter-Glo ATP luminescence, 48-72 h; max response: hits give low values
Summary of the method: as §1

UISO = experiment: qHTS assay to identify novel small-molecules to repurpose for Merkel cell carcinoma treatment (AID 1296009); settings: MCC and control cell lines, CellTiter-Glo viability, 72 h; series mostly up to 46 µM; further: nearly all actives have a fitted effect of over 60% in size
Summary of the method: as §2

WaGa = experiment: as above; settings: MCC and control cell lines, CellTiter-Glo viability, 72 h; series mostly up to 46 µM
Summary of the method: as §2

HACAT [3] = experiment: as above; settings: MCC and control cell lines, CellTiter-Glo viability, 72 h; at 44.8 µM (top of the series) unless noted
Summary of the method: as §2

MCC-13 = experiment: as above; settings: MCC and control cell lines, CellTiter-Glo viability, 72 h; series mostly up to 46 µM
Summary of the method: as §2

MKL-2 = experiment: as above; settings: MCC and control cell lines, CellTiter-Glo viability, 72 h; series mostly up to 46 µM
Summary of the method: as §2

C33A = experiment: Primary qHTS to identify gynecologic anti-cancer compounds using libraries of approved drugs and bioactive compounds (AID 1345084); settings: Gynecologic cancer cell panel viability, ATPlite luminescence, 48 h; series mostly up to 57.5 µM; further: nearly all actives have a fitted effect of over 55% in size
Summary of the method: (§3)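 Cells, 1,000 per well, plated 16 h, then exposed 48 h at 37 C to compounds. Viability by ATPlite luminescence after 15 min at room temperature.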

CAOV3 = experiment: as above; settings: Gynecologic cancer cell panel viability, ATPlite luminescence, 48 h; series mostly up to 57.5 µM
Summary of the method: as §3

CASKI = experiment: as above; settings: Gynecologic cancer cell panel viability, ATPlite luminescence, 48 h; series mostly up to 57.5 µM
Summary of the method: as §3

Es-2 = experiment: as above; settings: Gynecologic cancer cell panel viability, ATPlite luminescence, 48 h; series mostly up to 57.5 µM
Summary of the method: as §3

HeLa = experiment: as above; settings: Gynecologic cancer cell panel viability, ATPlite luminescence, 48 h; series mostly up to 57.5 µM
Summary of the method: as §3

Hek293T [4] = experiment: as above; settings: Gynecologic cancer cell panel viability, ATPlite luminescence, 48 h, control line for the selectivity index; series mostly up to 57.5 µM
Summary of the method: as §3

JEG-3 = experiment: as above; settings: Gynecologic cancer cell panel viability, ATPlite luminescence, 48 h; series mostly up to 57.5 µM
Summary of the method: as §3

HEK293T [5] = experiment: qHTS assay to identify novel small-molecules to repurpose for Merkel cell carcinoma treatment (AID 1296009); settings: MCC and control cell lines, CellTiter-Glo viability, 72 h; at 44.8 µM (top of the series); further: nearly all actives have a fitted effect of over 60% in size
Summary of the method: as §2

NIH3T3 [6] = experiment: as above; settings: MCC and control cell lines, CellTiter-Glo viability, 72 h; at 44.8 µM (top of the series) unless noted
Summary of the method: as §2
Potency means the concentration at half of the fitted maximal effect.

In the case of COCC(=O)NCC=Cc1ccc2ncnc(Nc3ccc(Oc4ccc(C)nc4)c(C)c3)c2c1, the Potency (HEK293) is reported as 13.2 µM (active), the max response (NIH3T3 [1]) is reported as -10.3% and the Potency (MCC-26) is reported as “inactive”. For the same compound, the Potency (MKL-1) was “inactive”.
In the case of O=C1[C@H](Cc2ccc(O)cc2)N2C(=O)CCN(C(=O)NCc3ccccc3)[C@H]2CN1Cc1cccc2ccccc12, the Potency (HEK293) is reported as 2.09 µM (active), the Potency (HaCat [2]) is reported as 2.96 µM (active) and the Potency (KB-3-1) is reported as 16.6 µM (active). The Potency (MKL-1) was 14.8 µM (active), the Potency (UISO) was 4.69 µM (active) and the Potency (WaGa) was 13.2 µM (active).
In the case of COc1ccc(-c2ccc3c(N4CCOCC4)nc(N4C[C@@H](C)O[C@@H](C)C4)nc3n2)cc1CO, the Potency (HEK293) is reported as 0.662 µM (active), the Potency (KB-3-1) is reported as 1.66 µM (active) and the Potency (NIH3T3 [1]) is reported as 3.72 µM (active). The Potency (MKL-1) was “inactive”.
With CCC(C)N(C)C(=O)c1cc2ccccc2c(-c2ccccc2Cl)n1 (stereo unspecified) the outcome (HaCat [2]) was “inactive”, the max response (KB-3-1) was 3.08% and the max response (NIH3T3 [1]) was -14%. For the same compound, the outcome (HACAT [3]) was “inactive”, the Potency (MCC-13) was “inactive” and the Potency (MCC-26) was “inactive”. For the same compound, the Potency (MKL-1) was “inactive”, the Potency (MKL-2) was “inactive” and the Potency (UISO) was “inactive”. The Potency (WaGa) was “inactive”.
For COc1ccccc1[C@H](c1cccc2ccccc12)[C@@](C)(C#N)C(=O)N1CCC(c2cccc(C(F)(F)F)c2)CC1, the Potency (HEK293) was 13.2 µM (active), the max response (HaCat [2]) was -11.9% and the Potency (MCC-13) was “inactive”. For the same compound, the Potency (MCC-26) was “inactive”, the Potency (C33A) was “inactive” and the Potency (CAOV3) was “inactive”. For the same compound, the Potency (CASKI) was “inactive”, the Potency (Es-2) was “inactive” and the Potency (HeLa) was “inactive”. For the same compound, the Potency (Hek293T [4]) was “inactive” and the Potency (JEG-3) was “inactive”.
In the case of Cc1cc(Nc2nc(N[C@@H](C)c3ncc(F)cn3)ncc2Cl)n[nH]1, the Potency (HEK293) is reported as 7.31 µM (active), the Potency (HaCat [2]) is reported as 6.51 µM (active) and the Potency (NIH3T3 [1]) is reported as 8.2 µM (active). For the same compound, the Potency (MCC-13) was “inactive”, the Potency (C33A) was “inactive” and the Potency (Es-2) was “inactive”. The Potency (HeLa) was 4.47 µM (active), the Potency (Hek293T [4]) was “inactive” and the Potency (JEG-3) was “inactive”.
In the case of Cc1cc2c(F)c(Oc3ncnn4cc(OC[C@@H](C)O)c(C)c34)ccc2[nH]1, the Potency (HEK293) is reported as 3.72 µM (active), the max response (HaCat [2]) is reported as -13.8% and the Potency (MCC-13) is reported as “inactive”. For the same compound, the Potency (MCC-26) was “inactive” and the Potency (MKL-1) was “inactive”.
COc1nc(-c2ccc3c(c2)OCO3)n(-c2ccc(NC(=O)CSc3ccccc3)cc2)n1 was tested, and the outcome (HaCat [2]) was “inactive”, the max response (KB-3-1) was -3.01% and -18.6% and the max response (NIH3T3 [1]) was -26.7%. For the same compound, the outcome (HACAT [3]) was “inactive”, the Potency (MCC-13) was “inactive” and the Potency (MCC-26) was “inactive”. The Potency (MKL-1) was “inactive”, the Potency (MKL-2) was “inactive” and the Potency (UISO) was “inactive”. For the same compound, the Potency (WaGa) was “inactive”, the Potency (C33A) was “inactive” and the Potency (CAOV3) was “inactive”. The Potency (CASKI) was “inactive”, the Potency (Es-2) was “inactive” and the Potency (Hek293T [4]) was “inactive”. For the same compound, the Potency (JEG-3) was “inactive”.
In the case of CN[C@@H](C)C(=O)N[C@H]1CCCC[C@H]2CC[C@@H](C(=O)N[C@@H](c3ccccc3)c3cn(CCCCc4ccc(CCCCn5cc([C@@H](NC(=O)[C@@H]6CC[C@@H]7CCCC[C@H](NC(=O)[C@H](C)NC)C(=O)N76)c6ccccc6)nn5)cc4)nn3)N2C1=O, the outcome (HEK293) is reported as “inactive”, the outcome (HaCat [2]) is reported as “inactive” and the outcome (NIH3T3 [1]) is reported as “inactive”. For the same compound, the outcome (HACAT [3]) was “inactive”, the outcome (HEK293T [5]) was “inactive” and the Potency (MCC-13) was “inactive”. The Potency (MCC-26) was “inactive”, the Potency (MKL-1) was 23.5 µM (active) and the Potency (MKL-2) was 9.35 µM (active). For the same compound, the outcome (NIH3T3 [6]) was “inactive”.
For Oc1cccc(-c2nc(N3CCOCC3)c3oc4ncccc4c3n2)c1, the Potency (HEK293) was 0.171 µM (active) and the Potency (NIH3T3 [1]) was 0.762 µM (active).
O=C(Nc1cccnc1)N1CCC(Cc2cccc(Oc3ccc(C(F)(F)F)cn3)c2)CC1 was tested, and the Potency (HEK293) was 10.5 µM (active) and 8.2 µM (active), the max response (HaCat [2]) was -12.8% and the Potency (MKL-2) was 16.6 µM (active). The Potency (UISO) was 16.6 µM (active), the Potency (CAOV3) was “inactive” and the Potency (HeLa) was “inactive”.
N#CC[C@H](C1CCCC1)n1cc(-c2ncnc3[nH]ccc23)cn1 was tested, and the max response (HaCat [2]) was 0.777%, the outcome (HaCat [2]) was “inactive” and the outcome (HACAT [3]) was “inactive”. The Potency (MCC-13) was “inactive”, the Potency (MKL-1) was “inactive” and the Potency (MKL-2) was “inactive”. The Potency (WaGa) was “inactive”, the Potency (C33A) was “inactive” and the Potency (CAOV3) was “inactive”. The Potency (CASKI) was “inactive”, the Potency (HeLa) was “inactive” and the Potency (Hek293T [4]) was “inactive”. For the same compound, the Potency (JEG-3) was “inactive”.
